Bioassay records from PubChem BioAssay.
PME-1 Maybridge = PME-1 (human) inhibition, Maybridge primary screen | 16,000 tested, 0.5% active | Q9Y570 | inhibition, % at 9 µM | recombinant PME-1, FP-Rh probe fluorescence polarization; in the data active = inhibition above about 30%
Target sequence (Q9Y570 whole entry, looked up): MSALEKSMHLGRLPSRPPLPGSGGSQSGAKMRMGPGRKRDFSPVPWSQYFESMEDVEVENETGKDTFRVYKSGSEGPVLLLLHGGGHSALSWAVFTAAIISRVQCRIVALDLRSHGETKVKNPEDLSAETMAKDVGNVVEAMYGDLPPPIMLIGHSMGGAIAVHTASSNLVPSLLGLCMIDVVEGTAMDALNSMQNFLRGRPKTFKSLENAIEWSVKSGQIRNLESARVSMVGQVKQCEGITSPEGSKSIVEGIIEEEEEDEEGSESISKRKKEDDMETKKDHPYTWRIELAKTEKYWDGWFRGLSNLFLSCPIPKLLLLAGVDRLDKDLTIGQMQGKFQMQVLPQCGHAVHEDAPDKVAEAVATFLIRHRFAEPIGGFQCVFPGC
luminol inh ctr = counter-screen for Nox1 inhibitors: inhibitors of luminol chemiluminescence; HRP/luminol/H2O2 chemiluminescence counterscreen; inhibition, % at 6.7 µM; 16,000 tested, 0.4% active; note: reference of the scale not given here
OPRK1 antag MB = OPRK1 (human) antagonism, Maybridge screen; OPRK1 cells, antagonist mode, fluorescence readout; inhibition, % at 9 µM; 16,000 tested, 0.4% active; AID 652031; in the data active = inhibition above about 50%
TLR4-MyD88 inh = inhibitors of human TLR4-MyD88 binding. inhibition, % at 10 µM. 16,000 tested, 0.06% active. O00206. Cell-based TLR4-MyD88 binding inhibition assay; in the data active = inhibition above about 45%
NOTCH agonist = agonists of NOTCH signaling | NOTCH signaling luciferase reporter cells, luminescence | activation, % at 2.5 µM | AID 434982 | 15,000 tested, 0.4% active; in the data active = activation above about 2.2%
Nox1 inh = inhibitors of human NADPH oxidase 1 (Nox1) | 16,000 tested, 0.81% active | AID 1792 | HT29 cells, luminol chemiluminescence ROS | inhibition, % at 6.7 µM | Q9Y5S8
Hits are given with their value. Compounds with a hit are over-represented: about 2.6% of the library has one in this group of screens. Cut-off read from the data, not from the text of the source, unless noted: active = inhibition above about 75%; inactive = the rest.

What do the screens show for `COC(=O)c1ccc(CO/N=C(\N)c2cc(Cl)c(N)c(Cl)c2)o1`?
PME-1 Maybridge: inactive; luminol inh ctr: inactive; OPRK1 antag MB: inactive; TLR4-MyD88 inh: inactive; NOTCH agonist: inactive; Nox1 inh: inactive

Results for COC(=O)c1cc(C)c(-c2ccc(-c3ccccc3F)cc2)s1 ?
PME-1 Maybridge: inactive; luminol inh ctr: inactive; OPRK1 antag MB: inactive; TLR4-MyD88 inh: inactive; NOTCH agonist: inactive; Nox1 inh: inactive

What do the screens show for `O=C(Nc1ccc(N2CCCCC2)cc1)Nc1ccccc1OC(F)(F)F`?
PME-1 Maybridge: inactive; luminol inh ctr: inactive; OPRK1 antag MB: inactive; TLR4-MyD88 inh: inactive; NOTCH agonist: inactive; Nox1 inh: 80

Results for COC(=O)/C=C1\SC(=Nc2ccc(Cl)cc2)N(c2ccc(Cl)cc2)C1=O ?
PME-1 Maybridge: inactive; luminol inh ctr: inactive; OPRK1 antag MB: 65; TLR4-MyD88 inh: inactive; NOTCH agonist: inactive; Nox1 inh: inactive

How did CCOC(=O)C1CCN(c2ccc(C(C)=O)cc2NC(=S)Nc2cc(Cl)ccc2Cl)CC1 do in these assays?
PME-1 Maybridge: inactive; luminol inh ctr: inactive; OPRK1 antag MB: inactive; TLR4-MyD88 inh: inactive; NOTCH agonist: 5.9; Nox1 inh: inactive

What do the screens show for `O=c1c2c(-c3ccc([N+](=O)[O-])cc3)onc2n(-c2ccccc2)c(=O)n1-c1ccccc1`?
PME-1 Maybridge: inactive; luminol inh ctr: inactive; OPRK1 antag MB: inactive; TLR4-MyD88 inh: inactive; NOTCH agonist: inactive; Nox1 inh: 94

How did Cc1nc(C)c(-c2n[nH]c(=S)n2C)s1 do in these assays?
PME-1 Maybridge: inactive; luminol inh ctr: 100; OPRK1 antag MB: inactive; TLR4-MyD88 inh: inactive; NOTCH agonist: inactive; Nox1 inh: inactive

What do the screens show for `O=C(/C=C/c1cc(-c2ccccc2)c(C(F)(F)F)s1)c1cccs1`?
PME-1 Maybridge: inactive; luminol inh ctr: inactive; OPRK1 antag MB: 63; TLR4-MyD88 inh: inactive; Nox1 inh: inactive

How did O=C(Nc1ccc(Cl)cc1)Oc1ccc(-c2csnn2)cc1 do in these assays?
PME-1 Maybridge: inactive; luminol inh ctr: 102; OPRK1 antag MB: inactive; TLR4-MyD88 inh: inactive; NOTCH agonist: inactive; Nox1 inh: inactive

What do the screens show for `C/C(=N\OC(=O)c1cccc(C(F)(F)F)c1)c1cccnc1`?
PME-1 Maybridge: inactive; luminol inh ctr: inactive; OPRK1 antag MB: inactive; TLR4-MyD88 inh: inactive; NOTCH agonist: inactive; Nox1 inh: inactive

Results for N#C/C(=C\c1cccnc1)c1cccc(C(F)(F)F)c1 ?
PME-1 Maybridge: inactive; luminol inh ctr: inactive; OPRK1 antag MB: inactive; TLR4-MyD88 inh: inactive; NOTCH agonist: inactive; Nox1 inh: inactive

How did CCOC(=O)Cc1c(C(=O)OCC)[nH]c(C)c1C(=O)OCc1ccccc1 do in these assays?
PME-1 Maybridge: inactive; luminol inh ctr: inactive; OPRK1 antag MB: inactive; TLR4-MyD88 inh: inactive; NOTCH agonist: 5.8; Nox1 inh: inactive

How did Cc1n[nH]c(C)c1Oc1ccc(Cl)cc1 do in these assays?
PME-1 Maybridge: inactive; luminol inh ctr: inactive; OPRK1 antag MB: inactive; TLR4-MyD88 inh: inactive; NOTCH agonist: inactive; Nox1 inh: inactive

What do the screens show for `O=S(=O)(Nc1ccc(N2CCCCC2)cc1)c1cc(S(=O)(=O)c2ccccc2)cs1`?
PME-1 Maybridge: inactive; luminol inh ctr: inactive; OPRK1 antag MB: inactive; TLR4-MyD88 inh: inactive; NOTCH agonist: inactive; Nox1 inh: 104

How did Cc1ccc(S(=O)(=O)N(C)C)cc1NC(=O)c1ccccc1C(=O)O do in these assays?
PME-1 Maybridge: inactive; luminol inh ctr: inactive; OPRK1 antag MB: inactive; TLR4-MyD88 inh: inactive; NOTCH agonist: inactive; Nox1 inh: inactive

How did CN(C)c1ccc(/C=N/Nc2c(Cl)cncc2Cl)cc1 do in these assays?
PME-1 Maybridge: inactive; luminol inh ctr: inactive; OPRK1 antag MB: inactive; TLR4-MyD88 inh: inactive; NOTCH agonist: inactive; Nox1 inh: 102

Results for Oc1ccccc1N=CC=Nc1ccccc1O ?
PME-1 Maybridge: inactive; luminol inh ctr: inactive; OPRK1 antag MB: inactive; TLR4-MyD88 inh: inactive; NOTCH agonist: inactive; Nox1 inh: 96

How did O=c1c(NCc2ccccc2)c(NCc2ccccc2)c1=O do in these assays?
PME-1 Maybridge: inactive; luminol inh ctr: inactive; OPRK1 antag MB: inactive; TLR4-MyD88 inh: inactive; NOTCH agonist: inactive; Nox1 inh: inactive

What do the screens show for `Cc1c(S(=O)(=O)c2ccc(Cl)cc2)csc1C(=O)NCc1csc2ccc(Cl)cc12`?
PME-1 Maybridge: inactive; luminol inh ctr: inactive; OPRK1 antag MB: inactive; TLR4-MyD88 inh: inactive; NOTCH agonist: inactive; Nox1 inh: inactive

Results for Cc1c(Cc2c(Cl)cccc2Cl)c(=O)oc2cc(O)ccc12 ?
PME-1 Maybridge: 33; luminol inh ctr: inactive; OPRK1 antag MB: inactive; TLR4-MyD88 inh: inactive; NOTCH agonist: inactive; Nox1 inh: inactive

How did CC(=NCc1ccc2c(c1)OCO2)c1ccccc1O do in these assays?
PME-1 Maybridge: inactive; luminol inh ctr: inactive; OPRK1 antag MB: inactive; TLR4-MyD88 inh: inactive; NOTCH agonist: 2.4; Nox1 inh: inactive

What do the screens show for `O=C1CNC(=S)N1CCc1ccncc1`?
PME-1 Maybridge: inactive; luminol inh ctr: inactive; OPRK1 antag MB: inactive; TLR4-MyD88 inh: inactive; NOTCH agonist: inactive; Nox1 inh: inactive

How did CC(=O)N1CCC(C(=O)O/N=C(\N)c2ccc(Cl)cc2)CC1 do in these assays?
PME-1 Maybridge: inactive; luminol inh ctr: inactive; OPRK1 antag MB: 126; TLR4-MyD88 inh: inactive; NOTCH agonist: inactive; Nox1 inh: inactive

Results for O=C(Oc1ccc(-c2csnn2)cc1)c1ccc([N+](=O)[O-])o1 ?
PME-1 Maybridge: inactive; luminol inh ctr: 101; OPRK1 antag MB: inactive; TLR4-MyD88 inh: inactive; NOTCH agonist: inactive; Nox1 inh: inactive

What do the screens show for `Nc1nc(NCc2c(Cl)cccc2Oc2ccccc2)n[nH]1`?
PME-1 Maybridge: inactive; luminol inh ctr: inactive; OPRK1 antag MB: inactive; TLR4-MyD88 inh: inactive; NOTCH agonist: inactive; Nox1 inh: 84

Results for CS(C)(=O)=NS(=O)(=O)c1cc(S(=O)(=O)N=S(C)(C)=O)c(Cl)s1 ?
PME-1 Maybridge: inactive; luminol inh ctr: inactive; OPRK1 antag MB: inactive; TLR4-MyD88 inh: inactive; NOTCH agonist: inactive; Nox1 inh: inactive

Results for ONC=NCc1ccccc1OC(F)(F)F ?
PME-1 Maybridge: inactive; luminol inh ctr: inactive; OPRK1 antag MB: inactive; TLR4-MyD88 inh: inactive; NOTCH agonist: inactive; Nox1 inh: inactive

Results for COC(=O)c1cc(-c2ccc(OC)cc2)c(-c2ccc(OC)cc2)s1 ?
PME-1 Maybridge: inactive; luminol inh ctr: inactive; OPRK1 antag MB: 78; TLR4-MyD88 inh: inactive; NOTCH agonist: inactive; Nox1 inh: inactive

What do the screens show for `CC1(C)OC(=O)C(=Cc2ccc(Cl)cc2Cl)C(=O)O1`?
PME-1 Maybridge: inactive; luminol inh ctr: inactive; OPRK1 antag MB: inactive; TLR4-MyD88 inh: inactive; NOTCH agonist: inactive; Nox1 inh: inactive

What do the screens show for `Cc1cc(C(=O)NNS(=O)(=O)c2cccc3cccnc23)nn1C(C)(C)C`?
PME-1 Maybridge: inactive; luminol inh ctr: inactive; OPRK1 antag MB: inactive; TLR4-MyD88 inh: inactive; NOTCH agonist: 3.2; Nox1 inh: inactive

Results for COc1cc(CCC(=O)NNC(=O)C(F)(F)F)cc(OC)c1OC ?
PME-1 Maybridge: inactive; luminol inh ctr: inactive; OPRK1 antag MB: inactive; TLR4-MyD88 inh: inactive; NOTCH agonist: inactive; Nox1 inh: inactive

What do the screens show for `COc1ccc(C(=O)/C(C#N)=C/N(C)C)cc1`?
PME-1 Maybridge: inactive; luminol inh ctr: inactive; OPRK1 antag MB: inactive; TLR4-MyD88 inh: inactive; NOTCH agonist: inactive; Nox1 inh: inactive

What do the screens show for `C/C(=N/NC(N)=O)c1ccc(Sc2ccc(Cl)cc2)c([N+](=O)[O-])c1`?
PME-1 Maybridge: inactive; luminol inh ctr: inactive; OPRK1 antag MB: inactive; TLR4-MyD88 inh: inactive; NOTCH agonist: inactive; Nox1 inh: inactive
